Shown is part of a subset that was picked to be rich in the strongest signals.
Assays:
Test in all cases: glycan array binding signal (z-score within array); higher = stronger binding
Details in all cases: glycan notation: IUPAC condensed, linker removed
[1] = biological target: Fuc(a1-2)Gal(b1-3)GalNAc(b1-3)Gal
Method in brief: (§1)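 The binding signal is a Z-score computed within each array. Data were drawn from 3228 arrays in the Consortium for Functional Glycomics database, restricted to those with a known protein sequence. Scores were averaged over arrays of the same protein sequence at different concentrations or buffers, and over linkers, and negative values can be taken as non-binding.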

[2] = biological target: Fuc(a1-2)Gal(b1-3)GalNAc(b1-3)Gal(a1-4)Gal(b1-4)Glc
Method in brief: as §1

Fuc(a1-2)Gal(b1-4)GlcNAc = biological target: Fuc(a1-2)Gal(b1-4)GlcNAc
Method in brief: as §1

Fuc(a1-2)[Gal(a1-3)]Gal = biological target: Fuc(a1-2)[Gal(a1-3)]Gal
Method in brief: as §1

[3] = biological target: Fuc(a1-2)[GalNAc(b1-3)]Gal
Method in brief: as §1

[4] = biological target: Fuc(a1-3)[Gal(b1-4)]Glc6S
Method in brief: as §1

[5] = biological target: Gal(a1-3)[Gal(a1-4)]Gal(b1-4)GlcNAc
Method in brief: as §1

Gal(a1-4)Gal(b1-4)GlcNAc = biological target: Gal(a1-4)Gal(b1-4)GlcNAc
Method in brief: as §1

[6] = biological target: Gal(b1-3)[GlcNAc(b1-6)]GalNAc
Method in brief: as §1

[7] = biological target: Gal(b1-4)GlcNAc(b1-3)Gal(b1-4)Glc
Method in brief: as §1

[8] = biological target: Gal(b1-4)GlcNAc(b1-3)[Gal(b1-4)GlcNAc(b1-6)]Gal(b1-4)GlcNAc
Method in brief: as §1

[9] = biological target: Gal(b1-4)GlcNAc(b1-6)Gal(b1-4)GlcNAc
Method in brief: as §1

[10] = biological target: Gal(b1-4)GlcNAc(b1-6)[Gal(b1-3)]GalNAc
Method in brief: as §1

Gal3S4S(b1-4)GlcNAc = biological target: Gal3S4S(b1-4)GlcNAc
Method in brief: as §1

Gal3S6S(b1-4)GlcNAc6S = biological target: Gal3S6S(b1-4)GlcNAc6S
Method in brief: as §1

Gal6S(b1-4)Glc6S = biological target: Gal6S(b1-4)Glc6S
Method in brief: as §1

[11] = biological target: GlcNAc(a1-3)Gal(b1-4)GlcNAc
Method in brief: as §1

GlcNAc(b1-3)Man = biological target: GlcNAc(b1-3)Man
Method in brief: as §1

[12] = biological target: GlcNAc(b1-3)[GlcNAc(b1-6)]GalNAc
Method in brief: as §1

[13] = biological target: GlcNAc(b1-4)Gal(b1-4)GlcNAc
Method in brief: as §1

[14] = biological target: GlcNAc(b1-4)GlcNAc(b1-4)GlcNAc(b1-4)GlcNAc(b1-4)GlcNAc(b1-4)GlcNAc
Method in brief: as §1

Kdn(a2-3)Gal(b1-3)GlcNAc = biological target: Kdn(a2-3)Gal(b1-3)GlcNAc
Method in brief: as §1

[15] = biological target: Man(a1-2)Man(a1-3)[Man(a1-2)Man(a1-6)]Man
Method in brief: as §1

Man(b1-4)GlcNAc = biological target: Man(b1-4)GlcNAc
Method in brief: as §1

[16] = biological target: Neu5Ac(a2-3)Gal(b1-3)GalNAc6S
Method in brief: as §1

[17] = biological target: Neu5Ac(a2-3)Gal(b1-4)GlcNAc(b1-2)Man(a1-3)[Neu5Ac(a2-6)Gal(b1-4)GlcNAc(b1-2)Man(a1-6)]Man(b1-4)GlcNAc(b1-4)GlcNAc
Method in brief: as §1

[18] = biological target: Neu5Ac(a2-6)Gal(b1-4)GlcNAc(b1-2)Man(a1-3)[Neu5Ac(a2-6)Gal(b1-4)GlcNAc(b1-2)Man(a1-6)]Man(b1-4)GlcNAc(b1-4)GlcNAc
Method in brief: as §1

Neu5Gc(a2-3)Gal(b1-4)Glc = biological target: Neu5Gc(a2-3)Gal(b1-4)Glc
Method in brief: as §1

Neu5Gc(a2-6)GalNAc = biological target: Neu5Gc(a2-6)GalNAc
Method in brief: as §1

B1: Factor H (Homo sapiens), P08603 (protein)
chain: MRLLAKIICLMLWAICVAEDCNELPPRRNTEILTGSWSDQTYPEGTQAIYKCRPGYRSLGNVIMVCRKGEWVALNPLRKCQKRPCGHPGDTPFGTFTLTGGNVFEYGVKAVYTCNEGYQLLGEINYRECDTDGWTNDIPICEVVKCLPVTAPENGKIVSSAMEPDREYHFGQAVRFVCNSGYKIEGDEEMHCSDDGFWSKEKPKCVEISCKSPDVINGSPISQKIIYKENERFQYKCNMGYEYSERGDAVCTESGWRPLPSCEEKSCDNPYIPNGDYSPLRIKHRTGDEITYQCRNGFYPATRGNTAKCTSTGWIPAPRCTLKPCDYPDIKHGGLYHENMRRPYFPVAVGKYYSYYCDEHFETPSGSYWDHIHCTQDGWSPAVPCLRKCYFPYLENGYNQNYGRKFVQGKSIDVACHPGYALPKAQTTVTCMENGWSPTPRCIRVKTCSKSSIDIENGFISESQYTYALKEKAKYQCKLGYVTADGETSGSITCGKDGWSAQPTCIKSCDIPVFMNARTKNDFTWFKLNDTLDYECHDGYESNTGSTTGSIVCGYNGWSDLPICYERECELPKIDVHLVPDRKKDQYKVGEVLKFSCKPGFTIVGPNSVQCYHFGLSPDLPICKEQVQSCGPPPELLNGNVKEKTKEEYGHSEVVEYYCNPRFLMKGPNKIQCVDGEWTTLPVCIVEESTCGDIPELEHGWAQLSSPPYYYGDSVEFNCSESFTMIGHRSITCIHGVWTQLPQCVAIDKLKKCKSSNLIILEEHLKNKKEFDHNSNIRYRCRGKEGWIHTVCINGRWDPEVNCSMAQIQLCPPPPQIPNSHNMTTTLNYRDGEKVSVLCQENYLIQEGEEITCKDGRWQSIPLCVEKIPCSQPPQIEHGTINSSRSSQESYAHGTKLSYTCEGGFRISEENETTCYMGKWSSPPQCEGLPCKSPPEISHGVVAHMSDSYQYGEEVTYKCFEGFGIDGPAIAKCLGEKWSHPPSCIKTDCLSLPSFENAIPMGEKKDVYKAGEQVTYTCATYYKMDGASNVTCINSRWTGRPTCRDTSCVNPPTVQNAYIVSRQMSKYPSGERVRYQCRSPYEMFGDEEVMCLNGNWTEPPQCKDSTGKCGPPPPIDNGDITSFPLSVYAPASSVEYQCQNLYQLEGNKRITCRNGQWSEPPKCLHPCVISREIMENYNIALRWTAKQKLYSRTGESVEFVCKRGYRLSSRSHTLRTTCWDGKLEYPTCAKR
- glycan array binding signal (z-score) [1]: 3.46
- glycan array binding signal (z-score) [2]: 0.586
- glycan array binding signal (z-score) (Fuc(a1-2)Gal(b1-4)GlcNAc): 3.15
- glycan array binding signal (z-score) (Fuc(a1-2)[Gal(a1-3)]Gal): -0.294
- glycan array binding signal (z-score) [3]: 3.61
- glycan array binding signal (z-score) [4]: -0.418
- glycan array binding signal (z-score) [5]: -0.355
- glycan array binding signal (z-score) (Gal(a1-4)Gal(b1-4)GlcNAc): -0.467
- glycan array binding signal (z-score) [6]: -0.403
- glycan array binding signal (z-score) [7]: -0.248
- glycan array binding signal (z-score) [8]: -0.173
- glycan array binding signal (z-score) [9]: -0.316
- glycan array binding signal (z-score) [10]: -0.537
- glycan array binding signal (z-score) (Gal3S4S(b1-4)GlcNAc): -0.168
- glycan array binding signal (z-score) (Gal3S6S(b1-4)GlcNAc6S): 11.8
- glycan array binding signal (z-score) (Gal6S(b1-4)Glc6S): 0.498
- glycan array binding signal (z-score) [11]: -0.015
- glycan array binding signal (z-score) (GlcNAc(b1-3)Man): 2.51
- glycan array binding signal (z-score) [12]: 1
- glycan array binding signal (z-score) [13]: 0.172
- glycan array binding signal (z-score) [14]: -0.101
- glycan array binding signal (z-score) (Kdn(a2-3)Gal(b1-3)GlcNAc): 1.99
- glycan array binding signal (z-score) [15]: 0.253
- glycan array binding signal (z-score) (Man(b1-4)GlcNAc): -0.282
- glycan array binding signal (z-score) [16]: -0.221
- glycan array binding signal (z-score) [17]: 0.231
- glycan array binding signal (z-score) [18]: -0.439
- glycan array binding signal (z-score) (Neu5Gc(a2-3)Gal(b1-4)Glc): -0.053
- glycan array binding signal (z-score) (Neu5Gc(a2-6)GalNAc): -0.411

— the supplement of paper PMC8728848
